Activity calls are given as the source filed them. How the source made its calls: active means hit-call score of the fitted dose curve at least 0.9, where 1 is the maximum; inactive means score below 0.9.
Tests used:
[1] = read-out: Interleukin-1 alpha (IL1a), IL1A (gene 3552); assay: BSK_KF3CT_IL1a: BioMAP Diversity Plus: KF3CT Assay for Interleukin-1 alpha (IL1a) Biomarker Activity (AID 2283070); conditions: primary human keratinocytes with fibroblasts; actives raise or lower the signal
How it was run: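 IL-1a was detected by ELISA 24 h after chemical treatment of a co-culture of human skin keratinocytes and foreskin fibroblasts. Gain or loss of signal was fitted against the DMSO baseline.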

[2] = read-out: TIMP metallopeptidase inhibitor 2 (TIMP2), TIMP2 (gene 7077); assay: BSK_KF3CT_TIMP2: BioMAP Diversity Plus: KF3CT Assay for TIMP metallopeptidase inhibitor 2 (TIMP2) Biomarker Activity (AID 2283071); conditions: primary human keratinocytes with fibroblasts; actives raise or lower the signal
How it was run: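 Chemicals were dosed onto human skin primary co-cultures of keratinocytes and foreskin fibroblasts, and TIMP-2 was measured by ELISA after 24 hours. Activity in either direction was fitted relative to DMSO.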

[3] = read-out: Transforming growth factor beta 1 (TGFb1), TGFB1 (gene 7040); assay: BSK_KF3CT_TGFb1: BioMAP Diversity Plus: KF3CT Assay for Transforming growth factor beta 1 (TGFb1) Biomarker Activity (AID 2283072); conditions: primary human keratinocytes with fibroblasts; actives raise or lower the signal
How it was run: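 KF3CT co-culture (keratinocytes + fibroblasts), 24 h exposure → TGF-b1 ELISA → bidirectional fit, DMSO = baseline. Parallel SRB total-protein staining (0.1% SRB, 10% TCA fixation, 560 nm) for cytotoxicity.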

[4] = read-out: C-C motif chemokine 2 (Homo sapiens) (UniProt P13500); assay: BSK_KF3CT_MCP1: BioMAP Diversity Plus: KF3CT Assay for Monocyte Chemoattractant Protein 1 (MCP1/CCL2) Biomarker Activity (AID 2283073); conditions: primary human keratinocytes with fibroblasts; actives raise or lower the signal
How it was run: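 Human keratinocyte–foreskin fibroblast co-culture; MCP-1 measured by ELISA 24 h after dosing. Bidirectional fit vs DMSO; cytotoxicity tracked by SRB total protein in parallel cultures.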

[5] = read-out: Matrix Metallopeptidase 9 (MMP9), MMP9 (gene 4318); assay: BSK_KF3CT_MMP9: BioMAP Diversity Plus: KF3CT Assay for Matrix Metallopeptidase 9 (MMP9) Biomarker Activity (AID 2283074); conditions: primary human keratinocytes with fibroblasts; actives raise or lower the signal;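 on AC50: MMP9 protein level quantified by ELISA in the co-culture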
How it was run: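 MMP-9 quantified by ELISA after 24 h chemical treatment of primary human skin keratinocyte/fibroblast co-cultures; gain or loss fitted against DMSO, with parallel SRB staining (0.1% SRB, 560 nm) for overt cytotoxicity.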

[6] = read-out: urokinase plasminogen activator (uPA), PLAU (gene 5328); assay: BSK_KF3CT_uPA: BioMAP Diversity Plus: KF3CT Assay for urokinase plasminogen activator (uPA) Biomarker Activity (AID 2283075); conditions: primary human keratinocytes with fibroblasts; actives raise or lower the signal
How it was run: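 ELISA read-out of uPA 24 h after dosing human skin keratinocytes co-cultured with foreskin fibroblasts. Signal change fitted both ways relative to DMSO; sulforhodamine B on parallel cultures marks overt cytotoxicity.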

[7] = read-out: CD40, CD40 (gene 958); assay: BSK_LPS_CD40: BioMAP Diversity Plus: LPS Assay for CD40 Biomarker Activity (AID 2283076); conditions: primary human HUVEC with PBMC; actives raise or lower the signal
How it was run: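 HUVEC plus PBMC co-culture stimulated with LPS; CD40 quantified by ELISA 24 h after compound dosing. Fitting was bidirectional relative to DMSO. SRB staining of parallel cultures flagged overt cytotoxicity.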

[8] = read-out: E-selectin (Homo sapiens) (UniProt P16581); assay: BSK_LPS_Eselectin: BioMAP Diversity Plus: LPS Assay for Eselectin Biomarker Activity (AID 2283077); conditions: primary human HUVEC with PBMC; actives raise or lower the signal
How it was run: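 Human umbilical vein endothelial cells co-cultured with PBMC under LPS stimulation; cell-surface E-selectin measured by ELISA 24 h after dosing. Change in either direction versus DMSO, with SRB total-protein staining in parallel cultures for cytotoxicity.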

[9] = read-out: Interleukin-8 (IL8), CXCL8 (gene 3576); assay: BSK_LPS_IL8: BioMAP Diversity Plus: LPS Assay for Interleukin-8 (IL8) Biomarker Activity (AID 2283078); conditions: primary human HUVEC with PBMC; actives raise or lower the signal
How it was run: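 Human umbilical vein endothelial cells co-cultured with PBMC, LPS-stimulated, exposed to compound for 24 h. IL-8 quantified by ELISA; fitted in both directions against DMSO, with SRB total-protein staining of parallel cultures for cytotoxicity.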

[10] = BSK_LPS_SRB: Viability Assessment in the BioMAP Diversity Plus: LPS Assay (AID 2283079); conditions: primary human HUVEC with PBMC;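 further: total protein by sulforhodamine B absorbance as a cytotoxicity measure; measured one day after compound addition; fitted in both directions against DMSO so loss or gain of signal counts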
How it was run: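 Co-culture of human umbilical vein endothelial cells and PBMC, read 24 h after dosing. Total protein by 0.1% SRB staining after 10% TCA fixation, absorbance at 560 nm; bidirectional fit against DMSO.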

[11] = read-out: Interleukin-1 alpha (IL1a), IL1A (gene 3552); assay: BSK_LPS_IL1a: BioMAP Diversity Plus: LPS Assay for Interleukin-1 alpha (IL1a) Biomarker Activity (AID 2283080); conditions: primary human HUVEC with PBMC; actives raise or lower the signal
How it was run: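 Human umbilical vein endothelial cells co-cultured with PBMC and stimulated with LPS; IL-1a measured by ELISA 24 h after dosing. Bidirectional fitting against DMSO; cytotoxicity checked by SRB staining in parallel cultures.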

[12] = read-out: Monocyte Chemoattractant Protein-1 (MCP1), CCL2 (gene 6347); assay: BSK_LPS_MCP1: BioMAP Diversity Plus: LPS Assay for Monocyte Chemoattractant Protein-1 (MCP1) Biomarker Activity (AID 2283081); conditions: primary human HUVEC with PBMC; actives raise or lower the signal;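 on AC50: secreted MCP-1 protein quantified by ELISA in culture supernatant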
How it was run: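 Human umbilical vein endothelial cells co-cultured with PBMC, LPS-stimulated; secreted MCP-1 measured by ELISA 24 h after compound addition. Bidirectional curve fitting against DMSO baseline; SRB total-protein staining in parallel cultures for cytotoxicity.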

[13] = BSK_LPS_PGE2: BioMAP Diversity Plus: LPS Assay for Prostaglandin E2 (PGE2) Biomarker Activity (AID 2283082); conditions: primary human HUVEC with PBMC; actives raise or lower the signal
How it was run: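 Compounds were added to the LPS co-culture of endothelium and PBMC, and PGE2 was measured by ELISA after 24 h. Responses in either direction were fitted with DMSO as baseline.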

[14] = read-out: Macrophage colony-stimulating factor (MCSF), CSF1 (gene 1435); assay: BSK_LPS_MCSF: BioMAP Diversity Plus: LPS Assay for Macrophage colony-stimulating factor (MCSF) Biomarker Activity (AID 2283083); conditions: primary human HUVEC with PBMC; actives raise or lower the signal
How it was run: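 HUVEC–PBMC co-culture, M-CSF measured by ELISA 24 h after chemical dosing. Fitted in both directions relative to DMSO as negative control; overt cytotoxicity assessed by SRB total-protein staining in parallel cultures.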

[15] = read-out: Tissue Factor, F3 (gene 2152); assay: BSK_LPS_TissueFactor: BioMAP Diversity Plus: LPS Assay for Tissue Factor Biomarker Activity (AID 2283084); conditions: primary human HUVEC with PBMC; actives raise or lower the signal
How it was run: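 Human umbilical vein endothelial cells co-cultured with PBMC were dosed with compound. Cell-surface CD142 was measured by ELISA 24 h later. Activity was fitted bidirectionally against DMSO, with SRB total-protein staining in parallel cultures for cytotoxicity.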

[16] = read-out: Tumor necrosis factor (Homo sapiens) (UniProt P01375); assay: BSK_LPS_TNFa: BioMAP Diversity Plus: LPS Assay for Tumour Necrosis Factor alpha (TNFa) Biomarker Activity (AID 2283085); conditions: primary human HUVEC with PBMC; actives raise or lower the signal;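 on AC50: TNFa protein level quantified by ELISA in the co-culture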
How it was run: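 Cells (umbilical vein endothelium plus peripheral blood mononuclear cells) were dosed with chemical, incubated 24 h, then TNFa was quantified by ELISA; values derive from bidirectional fitting with DMSO as baseline.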

[17] = read-out: Vascular cell adhesion molecule 1 (VCAM1), VCAM1 (gene 7412); assay: BSK_LPS_VCAM1: BioMAP Diversity Plus: LPS Assay for Vascular cell adhesion molecule 1 (VCAM1) Biomarker Activity (AID 2283086); conditions: primary human HUVEC with PBMC; actives raise or lower the signal
How it was run: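 Cells are dosed in an LPS-stimulated endothelial/mononuclear co-culture and, after 24 h, VCAM-1 is quantified by ELISA. Activity in either direction is fitted relative to the DMSO negative control.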

[18] = read-out: CD40, CD40 (gene 958); assay: BSK_SAg_CD40: BioMAP Diversity Plus: SAg Assay for CD40 Biomarker Activity (AID 2283088); conditions: primary human HUVEC with PBMC; actives raise or lower the signal
How it was run: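 HUVEC plus PBMC co-culture, superantigen-activated, with CD40 read by ELISA 24 h after dosing. Curves fitted in both directions against DMSO. Overt cytotoxicity checked by parallel SRB total-protein staining.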

[19] = read-out: CD69, CD69 (gene 969); assay: BSK_SAg_CD69: BioMAP Diversity Plus: SAg Assay for CD69 Biomarker Activity (AID 2283089); conditions: primary human HUVEC with PBMC; actives raise or lower the signal;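 on AC50: cell surface CD69 protein quantified by ELISA with fluorescence detection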
How it was run: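 ELISA, fluorescence read-out: CD69 on human umbilical vein endothelial cell + PBMC co-culture, 24 h post-dosing. Gain or loss of signal fitted bidirectionally against DMSO baseline.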

[20] = read-out: CD38, CD38 (gene 952); assay: BSK_SAg_CD38: BioMAP Diversity Plus: SAg Assay for CD38 Biomarker Activity (AID 2283087); conditions: primary human HUVEC with PBMC; actives raise or lower the signal
How it was run: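 CD38 quantified by ELISA (fluorescence) in a superantigen-activated endothelial cell–PBMC co-culture at 24 h post-dose. Activity fitted in both directions relative to DMSO; parallel SRB and Alamar Blue cytotoxicity read-outs.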

Measured: AC50

Tumor necrosis factor (Homo sapiens), sequence (P01375 whole entry, looked up): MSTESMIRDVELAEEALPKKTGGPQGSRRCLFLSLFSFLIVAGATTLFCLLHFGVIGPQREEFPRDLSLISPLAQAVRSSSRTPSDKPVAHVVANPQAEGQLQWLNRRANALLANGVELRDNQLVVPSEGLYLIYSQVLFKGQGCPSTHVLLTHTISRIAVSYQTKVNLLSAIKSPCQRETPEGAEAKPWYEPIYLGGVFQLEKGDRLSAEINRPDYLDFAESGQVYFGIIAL
E-selectin (Homo sapiens), sequence (P16581 whole entry, looked up): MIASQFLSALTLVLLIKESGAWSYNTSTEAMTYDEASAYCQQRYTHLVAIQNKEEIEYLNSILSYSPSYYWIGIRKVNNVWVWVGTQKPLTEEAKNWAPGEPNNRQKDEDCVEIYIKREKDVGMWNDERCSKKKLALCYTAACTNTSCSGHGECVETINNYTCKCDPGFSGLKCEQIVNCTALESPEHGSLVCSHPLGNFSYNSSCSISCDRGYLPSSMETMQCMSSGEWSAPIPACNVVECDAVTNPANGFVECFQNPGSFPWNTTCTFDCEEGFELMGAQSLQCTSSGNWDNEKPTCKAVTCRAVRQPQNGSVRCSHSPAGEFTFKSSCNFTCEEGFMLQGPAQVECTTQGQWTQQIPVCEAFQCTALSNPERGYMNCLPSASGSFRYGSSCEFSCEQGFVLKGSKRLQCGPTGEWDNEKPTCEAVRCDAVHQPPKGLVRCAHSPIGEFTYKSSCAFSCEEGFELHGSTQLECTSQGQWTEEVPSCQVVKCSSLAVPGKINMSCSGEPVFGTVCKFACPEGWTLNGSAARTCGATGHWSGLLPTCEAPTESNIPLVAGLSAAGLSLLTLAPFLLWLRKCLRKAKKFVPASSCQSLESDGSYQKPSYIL

CCCCC(CC)COP(=O)(Oc1ccccc1)Oc1ccccc1 (stereo unspecified)
inactive: [4] | [13] | [15]
active: [1] 5.46 µM | [2] 6.54 µM | [3] 5.46 µM | [5] 3.71 µM | [6] 4.9 µM | [7] 13.5 µM | [8] 20 µM | [9] 20 µM | [10] 20 µM | [11] 20 µM | [12] 7.43 µM | [14] 8.19 µM | [16] 20 µM | [17] 13 µM | [18] 20 µM | [19] 13.3 µM

CCC1(c2ccccc2)C(=O)N=C(O)NC1=O (stereo unspecified)
not listed: [20]
inactive: all other assays above

Nc1cc2c3c(c1)C(c1ccccc1)=N[C@@H](NC(=O)c1cccnc1)C(=O)N3CC2
active: [16] 1.46 µM | [18] 3.97 µM | [19] 0.837 µM
inactive: all other assays above

CC(Cl)CN(C)C (stereo unspecified)
active: [5] 0.0889 µM
not listed: [7]
inactive: all other assays above

CCNc1nc(Cl)nc(NC(C)(C)C)n1
active: [16] 5.47 µM | [20] 7.93 µM | [18] 20 µM
inactive: all other assays above

CCCCC(CC)COC(=O)c1c(Br)c(Br)c(Br)c(Br)c1C(=O)OCC(CC)CCCC (stereo unspecified)
not listed: [20]
inactive: all other assays above
